Screens as filed in PubChem BioAssay.
NPR1 antag – Natriuretic polypeptide receptor (hNpr1) antagonism - Primary qHTS; Atrial natriuretic peptide receptor 1 (Homo sapiens), P16066; HEK293 hNpr1 GloSensor cGMP, ANP-stimulated luminescence; Potency, µM (doses to about 46.3 µM), for inactives: at the top dose activity change, negative = inhibition, usual class: inhibitors; 1.6% of 76,000 active; AID 1347048, 2019; calls by dose curve; note: nearly all actives have a fitted effect of over 60% in size
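HEK293 cells stably expressing human Npr1 and cGMP GloSensor pGS-40F, loaded 2 h with 2% GloSensor reagent, given compound 30 min at room temperature. Luminescence read before and 20 min after 0.1 nM hNppA.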
3T3 cytotox – Cytotoxic Profiling in NIH 3T3 Cell Line of Diverse Libraries Using Quantitative High-Throughput Screening; NIH 3T3 viability, CellTiter-Glo ATP luminescence, 48-72 h; Potency, µM (doses to about 96.7 µM), without a hit: at the highest dose activity change, negative = cytotoxicity, usual class: inhibitors; AID 1345082, 2018; 4.3% of 94,000 active; note: nearly all actives have a fitted effect of over 55% in size
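First NIH 3T3 cells are plated at 400 cells/well; next compound is pinned in; then plates incubate 48 or 72 hr at 37 °C; finally CellTiter-Glo is added and luminescence read after 10 min.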
GPT2 inhibitor – Primary qHTS assay for inhibitors of Glutamate pyruvate transaminase 2 (GPT2); Recombinant GPT2, coupled pyruvate oxidase/HRP Amplex Red fluorescence; Potency, µM (titrated, usually from 57.7 µM), inactives show top-dose activity change, negative = inhibition, hits mostly inhibitors; 0.25% of 100,000 active; note: nearly all actives have a fitted effect of over 60% in size
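Fluorescence read-out: pyruvate from GPT2 turnover coupled to pyruvate oxidase, HRP and Amplex Red (0.2mM ThPP, 0.2U/mL PO and HRP, 50uM Amplex final). Substrates 250uM a-KG, 2mM L-alanine; enzyme 10ng/uL; 30 min RT.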
FLuc inh – Firefly luciferase inhibition profiling of diverse chemical library using quantitative high-throughput screening. 2.5% of 76,000 active. AID 1347043, 2019. Potency, µM (doses to about 115 µM), usual class: inhibitors. purified P. pyralis luciferase, luminescence, biochemical; note: nearly all actives have a fitted effect of over 65% in size
Target sequence (P08659 whole entry, looked up): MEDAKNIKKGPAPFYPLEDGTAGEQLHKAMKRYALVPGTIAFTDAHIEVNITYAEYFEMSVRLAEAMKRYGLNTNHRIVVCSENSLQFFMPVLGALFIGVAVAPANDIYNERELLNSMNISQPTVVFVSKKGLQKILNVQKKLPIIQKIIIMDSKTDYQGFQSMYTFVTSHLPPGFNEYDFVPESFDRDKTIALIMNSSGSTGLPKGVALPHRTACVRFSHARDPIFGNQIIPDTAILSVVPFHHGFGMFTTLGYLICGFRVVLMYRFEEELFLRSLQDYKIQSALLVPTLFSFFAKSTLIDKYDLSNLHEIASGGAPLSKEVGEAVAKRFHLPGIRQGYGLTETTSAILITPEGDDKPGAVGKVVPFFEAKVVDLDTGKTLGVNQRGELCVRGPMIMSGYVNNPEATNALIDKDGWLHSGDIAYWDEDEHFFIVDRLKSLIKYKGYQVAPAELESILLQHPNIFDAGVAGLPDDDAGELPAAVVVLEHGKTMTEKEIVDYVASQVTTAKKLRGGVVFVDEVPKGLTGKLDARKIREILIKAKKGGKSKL
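FLuc 10nM, D-luciferin 10uM, ATP 10uM, Mg acetate 10mM, Tris acetate pH 7.5, Tween/BSA; cpd qHTS; enzyme added last; CCD luminescence.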
HEK cytotox – Cytotoxic Profiling in HEK 293 Cell Line of Diverse Libraries Using Quantitative High-Throughput Screening; HEK 293 viability, ATP luminescence (CellTiter-Glo), 48-72 h; Potency, µM (top dose mostly 115 µM), for the others: at the top dose activity change, negative = cytotoxicity, usual class: inhibitors; 6.6% of 94,000 active; note: nearly all actives have a fitted effect of over 60% in size
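HEK 293 cells seeded at 250 cells/well were exposed to compound for 48 or 72 hr at 37 degree Celsius. Viability taken as ATP content by CellTiter-Glo luminescence.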
The depositor's hits bear a star; i = inactive; ? = inconclusive; . = no result given; [ ] = another dose, or the depositor's remark. The list is not random: actives were taken first. Their share in the collection is about 10%. Unless noted, calls come from the whole dose curve; as a rule, active = well fitted curve in the direction sought with a large enough effect; inconclusive = small, poorly fitted or top-dose-only effect, or another doubt; inactive = no such curve, though single readings can be large; an effect the other way counts as inactive or inconclusive. % is set by controls: 0 for no effect and ±100 for the full control effect; potency is the fitted concentration of half-maximal effect.

SMILES | NPR1 antag | 3T3 cytotox | GPT2 inhibitor | FLuc inh | HEK cytotox
CC(C)c1ccc(CC(=O)N2CCCc3ncc(C(=O)NCc4ccccc4)cc32)cc1 | -5%[70.6 µM] | 89µM* | -10%[88.5 µM] | i | 89µM*
O=C(NCCN1CCC(n2c(=O)[nH]c3ccccc32)CC1)c1cc2cc(F)ccc2[nH]1 | . | . | i | . | .
COc1ccccc1C(=O)N1CC(Oc2cccc(-c3nc(-c4ccccc4)no3)c2)C1 | -10% | 32µM* | i | 7.9µM* | 45µM*
Clc1cccc(-c2cnc([C@@H]3COCCN3C3CCCCC3)[nH]2)c1 | -2%[70.6 µM] | ? | ? | i | 79µM*
COc1ccc(Cn2c(=O)c(C(=O)NC(C)C)nc3cccnc32)cc1 | . | -27% | -10% | . | -12%
Cc1cc(C)cc(-c2ccccc2C=O)c1 | . | ? | i | . | ?
CCC(C)NC(=O)N1CC(Oc2ccccc2-c2nc(-c3ccccc3)no2)C1 (stereo not given) | -4% | 35µM* | -13% | ? | ?
O=C(Nc1ccc([C@@H](O)[C@H]2COCC(=O)N2Cc2ccc(F)cc2)cc1)c1ccnc(Cl)c1 | ? | ? | -4% | i | ?
O=C1Nc2ccccc2CC12CCN(Cc1ccc(F)cc1)CC2 | 6%[70.6 µM] | -22%[138 µM] | -18% | i | ?
O=c1n(-c2ccc([N+](=O)[O-])cc2)nc2n1CCN(Cc1ccsc1)C2 | -25%[70.6 µM] | ? | i | ? | 40µM*
O=C(NCc1cccnc1)[C@@H]1C[C@@H](c2ccc(F)cc2)N(CCOc2ccccc2)C1 | -18%[70.6 µM] | ? | -9%[88.5 µM] | i | ?
CCn1ccnc1CN(C)Cc1cn(Cc2ccccc2)nc1-c1cc2ccccc2o1 | -21% | 40µM* | i | i | 45µM*
Fc1ccc(CN2CCNc3cc(Nc4ccccc4)ncc3C2)cc1F | -17%[70.6 µM] | 40µM* | 2%[88.5 µM] | i | 22µM*
COc1ccc(OC)c(NC(=O)COc2ccc(-c3nnc4n3CCCC4)cc2)c1 | 1% | -16% | i | i | 4%
CC(=O)N1CCNc2cc(-c3ccc(Oc4ccccc4)cc3)ncc2C1 | -19%[70.6 µM] | ? | i | 20µM* | 71µM*
COc1ccccc1CN1CCCn2nc(C)c(-c3cnccc3C)c21 | ? | 45µM* | i | i | 40µM*
Cc1ccc(CN2CCC3(CC2)COCCN3C(=O)OCc2ccccc2)o1 | 1%[70.6 µM] | 45µM* | i | i | 28µM*
O=C(NCC1CN(C(=O)Nc2ccccc2)CC12CCOCC2)N1CCCC1 (stereo not given) | . | -17% | 1% | . | -5%
Fc1ccc(CN2Cc3[nH]cnc3C[C@H]2c2nc(-c3ccccc3)no2)cc1 | -16%[70.6 µM] | 79µM* | ? | 45µM* | 100µM*
Cn1ncc2c(C(=O)NCc3ccc(F)cc3)cc(-c3cccnc3)nc21 | . | ? | 4% | . | ?
COc1cc(F)ccc1-c1nc(N2CCOCC2)cc2c1CN(c1ccccc1)C2=O | 1%[70.6 µM] | -25%[138 µM] | i | 71µM* | ?
Cc1ccccc1CCC1CCCN(C(=O)C2(C)CC2)C1 (stereo not given) | -7% | ? | i | ? | 22µM*
O=C1CC2(CCN(C(=O)C3CCCN(C(=O)Cc4ccccn4)C3)CC2)Oc2ccccc2N1 (stereo not given) | . | -14% | i | . | 1%
Cc1cccc(C(=O)NC2CCN(c3cc(-c4ccc(Cl)cc4)[nH]n3)CC2)c1 | -2% | ? | -8% | i | ?
Cc1noc(C)c1-c1cc2c(cc(C)n2CCN(C)C)c(-c2ccsc2)n1 | 4%[70.6 µM] | ? | -1%[88.5 µM] | i | -5%[172 µM]
